Measurements taken from PubChem BioAssay (NCI).
About 79,000 compounds went through this panel and 15% of them were active in at least one assay; those are over-represented in the sample as a whole. No stated cut-off is given here; in the data, active means growth inhibition above about 70%; inactive means the rest.

Key:
[1] = NCI Yeast Anticancer Drug Screen. Data for the rad50 strain (AID 155);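 further: 0% = growth of vehicle-only cultures of the same strain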; details: S. cerevisiae rad50 strain growth inhibition; at 50.0 µM; stronger effect = higher value
Method in brief: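 Relative growth inhibition (compound vs vehicle) was measured in yeast with a defined repair-gene alteration.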

[2] = NCI Yeast Anticancer Drug Screen. Data for the mec2-1 strain (AID 157); details: S. cerevisiae mec2-1 strain, at 50.0 µM, stronger effect = higher value
Method in brief: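 Mutant yeast (mec2-1) grown with compound; growth inhibition relative to vehicle control reported.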

[3] = NCI Yeast Anticancer Drug Screen. Data for the sgs1 mgt1 strain (AID 161);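 further: 0% = growth of cultures given vehicle only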; details: S. cerevisiae sgs1 mgt1 strain, at 50.0 µM, stronger effect = higher value
Method in brief: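 Compounds are added to genetically altered yeast, and growth is compared with cultures given vehicle alone to give percent inhibition.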

[4] = NCI Yeast Anticancer Drug Screen. Data for the cln2 rad14 strain (AID 165);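 further: 0% = growth equal to vehicle treated cultures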; details: S. cerevisiae cln2 rad14 strain, at 50.0 µM, stronger effect = higher value
Method in brief: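 Readout is yeast growth inhibition versus vehicle-treated controls, using a strain with cln2 and rad14 alterations exposed to compound.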

[5] = NCI Yeast Anticancer Drug Screen. Data for the bub3 strain (AID 167); details: S. cerevisiae bub3 mutant strain, at 50.0 µM, stronger effect = higher value
Method in brief: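 Screening used yeast with an engineered genetic alteration affecting cell cycle control. Compound-exposed cultures were compared with vehicle cultures, and reduced growth was taken as inhibition.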

[6] = NCI Yeast Anticancer Drug Screen. Data for the mlh1 rad18 strain (AID 175); details: S. cerevisiae mlh1 rad18 strain growth inhibition; at 50.0 µM; stronger effect = higher value
Method in brief: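 Genetically defined yeast (DNA repair-deficient) exposed to compounds; growth inhibition determined relative to vehicle.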

Measured: growth inhibition

NC(=S)N/N=C/c1ccc(OC(F)(F)F)cn1
inactive: [1] 27.1% | [2] 28.1% | [3] 46.5% | [4] 10.3% | [5] 59.5% | [6] 40.6%

CCCCCCCCCCCCCCCCCC(=O)Oc1c(C(C)CC)cc([N+](=O)[O-])cc1[N+](=O)[O-] (stereo unspecified)
inactive: [1] 13.2% | [2] 25% | [3] 46.2% | [4] 2.85% | [5] 10.1% | [6] 53.9%

CCOc1cc(C(=O)O)cc(OCC)n1
inactive: [1] -0.1% | [2] -9.45% | [3] 9.2% | [4] -29.4% | [5] 8.95% | [6] 3.05%

CC(C)(C)OC(=O)NC(CC(N)=O)C(=O)O (stereo unspecified)
inactive: [1] 23.1% | [2] -6% | [3] 8.9% | [4] -33.5% | [5] -6.45% | [6] 10.7%

O=[N+]([O-])c1ccc(C2ON=C(c3ccccc3)N2C23CC4CC(CC(C4)C2)C3)cc1 (stereo unspecified)
inactive: [1] -12.6% | [2] -9% | [3] -6.1% | [4] 25.5% | [5] -6.5% | [6] -28.4%

CC[Si](CC)(CC)[Si](c1ccccc1)(c1ccccc1)c1ccccc1
inactive: [1] 42.1% | [2] 32% | [3] 17.1% | [4] 8.8% | [5] -17.4% | [6] 48.8%

COc1ccc(OC)c(CNc2ccc(C(=O)O)cc2)c1
inactive: [1] 11.4% | [2] -1.25% | [3] 15% | [4] -1.9% | [5] 6.75% | [6] 29.6%

Cc1ccc(C2(C(=O)O)CC2)cc1
inactive: [1] -3.2% | [2] -25.7% | [3] 12.3% | [4] 21.4% | [5] -13.8% | [6] 5.15%

O=C(c1ccccc1)c1oc2ccc(Br)cc2c1-c1cnn(-c2ccccc2)c1
inactive: [1] 29.2% | [2] -9.5% | [3] 11.9% | [4] 15.1% | [5] -3.85% | [6] 22.1%

Cn1c2c(c3ccccc31)CCN(CCCCN1CCc3c(n(C)c4ccccc34)C1=O)C2
inactive: [1] -0.05% | [2] -24.4% | [3] -19.3% | [4] 5.25% | [5] -5% | [6] -12.8%

O/N=C1/CCCc2nonc21
inactive: [1] -18.6% | [2] -3.15% | [3] -0.3% | [4] 4.35% | [5] -8.2% | [6] -6.5%

CCCCNC(N)=O
inactive: [1] -21.1% | [2] -36.1% | [3] -21.9% | [4] -37.9% | [5] -2.2% | [6] -9.25%

CCOCc1ccccc1C(O)(c1ccc(OC)cc1)c1ccccc1OC (stereo unspecified)
inactive: [1] 37.6% | [2] 16.3% | [3] 40.9% | [4] 50.8% | [5] 6.85% | [6] 57.4%

Clc1ccc2cc(Cl)c3ccccc3c2c1
inactive: [1] -17.4% | [2] -24.4% | [3] -16.4% | [4] -20.9% | [5] 4.25% | [6] -0.05%

Cc1ccc(S(=O)(=O)OCCN(CCOS(=O)(=O)c2ccc(C)cc2)c2cccc(Cl)c2)cc1
inactive: [1] 14.1% | [2] 2.35% | [3] 4.65% | [4] 19% | [5] -4.45% | [6] 29.9%

COc1ccc(/C(=C/n2ccnc2)C(O)c2ccc(OC)c(OC)c2)cc1OC (stereo unspecified)
inactive: [1] -16.5% | [2] -11.8% | [3] -31.8% | [4] -2.25% | [5] -2.8% | [6] -11.3%

CS(=O)(=O)CC(O)(c1ccc(Cl)cc1)c1ccccn1 (stereo unspecified)
inactive: [1] 11.5% | [2] 0.85% | [3] -6.55% | [4] -21.6% | [5] -0.8% | [6] 3.8%

CC(=O)OC1CCC2(C)C(CCC3C2CCC2(C)C3CCC2C(C)(C)O)C1 (stereo unspecified)
inactive: [1] -2.2% | [2] 0.3% | [3] -16.4% | [4] -9.15% | [5] -2.45% | [6] 20.6%

c1ccc(-c2ccc(-c3ccccc3)c(-c3ccc4c(c3)CCC4)c2-c2ccccc2)cc1
inactive: [1] 14.1% | [2] 13.3% | [3] 7.25% | [4] 13.9% | [5] -3.85% | [6] 21.8%

C[N+](C)(C)C1CC([N+](C)(C)C)C2c3ccccc3C21 (stereo unspecified)
inactive: [1] -15.2% | [2] 23.1% | [3] 1.95% | [4] -9.05% | [5] -3.35% | [6] 3.9%

NNC(=S)N/N=C(\CCCC(=O)NCCc1ccccc1)CC(=O)c1ccccc1
inactive: [1] -3.6% | [2] 12.8% | [3] -21.3% | [4] 18.1% | [5] 8.15% | [6] 8.8%

CCC(CC)CCC(=O)CC(C)C
inactive: [1] 23.9% | [2] -3.5% | [3] -15.6% | [4] 5.5% | [5] -19% | [6] 7.1%

CCCCCCCCCCCCCCCC(=O)OCC(O)CO (stereo unspecified)
inactive: [1] -28.4% | [2] -0.35% | [3] -6.25% | [4] -167% | [5] -11% | [6] 1.1%

CN(C)c1ccc(C(=Cc2ccccc2)c2ccc(N(C)C)cc2)cc1
inactive: [1] -0.9% | [2] 18.3% | [3] -2.8% | [4] -63.6% | [5] 0.8% | [6] 5.5%

CC1=C(C(=O)Nc2ccc(Cl)c(C(=O)OC(C)C)c2)SCCO1
inactive: [1] 44.9% | [2] 7.35% | [3] 5.15% | [4] 4.05% | [5] 25.4% | [6] 0.45%

CCc1cc(C)cc(C(C)(C)C)c1
inactive: [1] 12.4% | [2] -17.8% | [3] 25.1% | [4] 7.15% | [5] -8.35% | [6] 22%

NC(Cc1cccc2ccccc12)C(=O)O (stereo unspecified)
inactive: [1] 14.3% | [2] -1.2% | [3] 10.4% | [4] -48.1% | [5] -7.3% | [6] 5.5%

CCOC(=O)NC(CC)c1ccc2oc3ccccc3c2c1 (stereo unspecified)
inactive: [1] -10.5% | [2] 1.9% | [3] 20.4% | [4] -4.15% | [5] 32% | [6] -15.3%

COc1ccc(OC)c(CC(N)=O)c1
inactive: [1] -5.5% | [2] 4.6% | [3] -0.9% | [4] -23.8% | [5] 21.4% | [6] -8.85%

O=C(OCc1ccccc1)C1CC1 (tested in a mixture with another compound)
inactive: [1] 12.1% | [2] 14.8% | [3] 15.4% | [4] 6.1% | [5] 20.8% | [6] 25.2%

O=C(/C=C/c1ccc(OCCCCCCCCCCOc2ccc(/C=C/C(=O)c3ccc(Cl)cc3)cc2)cc1)c1ccc(Cl)cc1
inactive: [1] 5.3% | [2] -1.45% | [3] -15.3% | [4] 16.1% | [5] 22.5% | [6] 15.6%

NC(CSCCSCCSCC(N)C(=O)O)C(=O)O (stereo unspecified)
inactive: [1] -4.45% | [2] 0.1% | [3] 11.2% | [4] -9.05% | [5] -38.4% | [6] -4.5%

CCOCCn1c(=O)cc(C)c2ccccc21
inactive: [1] -20.3% | [2] 1.6% | [3] -16.8% | [4] -41.3% | [5] 14.2% | [6] -13.7%

CCOC(=O)N1CCN(c2ccc3ccc(N)nc3n2)CC1
inactive: [1] 22.1% | [2] -12.7% | [3] 28.8% | [4] -4.65% | [5] 18.9% | [6] 16.9%

O=C(/C=C/CC(O)(c1ccccc1)c1ccccc1)Nc1ccccc1Cl
inactive: [1] -15.2% | [2] -25.9% | [3] -4.85% | [4] 2.5% | [5] 10.1% | [6] -10.2%

N#Cc1c2c(c(=O)n3c1[nH]c1ccccc13)CCCC2
inactive: [1] 16.2% | [2] 5.35% | [3] 19.8% | [4] 7.95% | [5] 18.4% | [6] 18.5%

CCC(=O)c1ccc(F)cc1
inactive: [1] 10.2% | [2] -20.9% | [3] 4.5% | [4] 20.3% | [5] -5.3% | [6] 20.4%

CCCCCCCCCCC1OCC(CC)([N+](=O)[O-])CO1 (stereo unspecified)
inactive: [1] 10.2% | [2] -27.9% | [3] 18.3% | [4] -46.4% | [5] 9.25% | [6] -10.6%

Cc1[nH]nc(-c2ccon2)c1N
inactive: [1] -4.45% | [2] -3.3% | [3] -27.4% | [4] -20.5% | [5] 13.2% | [6] -6.6%

Cc1ccc[n+](CCCCCCCC[n+]2cccc(C)c2)c1
inactive: [1] 54.7% | [2] 2.7% | [3] 44.4% | [4] -2.25% | [5] 3.4% | [6] 33.2%

CC(C)=NNC(=O)c1ccccc1CC(O)(c1ccccc1)c1ccccc1
inactive: [1] 22.1% | [2] 5.25% | [3] 10.2% | [4] -35.6% | [5] -24.4% | [6] 15.2%
